# From PubChem BioAssay (NCATS)
# Results filed as inconclusive are left out. Active and inactive are the calls of the source. Calls come from the whole dose curve; as a rule, active = well fitted curve in the direction sought with a large enough effect; inconclusive = small, poorly fitted or top-dose-only effect, or another doubt; inactive = no such curve, though single readings can be large; an effect the other way counts as inactive or inconclusive.
# Legend:
# [1] = Quantitative High-Throughput drug screen in 47 multiple myeloma cell lines against the NCATS MIPE library collection: KHM11_PLB cell viability assay (AID 1918962); note: nearly all actives have a fitted effect of over 35% in size
# Procedure, shortened: (§1)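 qHTS of the MIPE 4.0 collection: 500 myeloma cells/well, 48 h drug exposure at 37C in 5% CO2, then CellTiter-Glo for 5 min at room temperature before luminescence reading.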
# [2] = Quantitative High-Throughput drug screen in 47 multiple myeloma cell lines against the NCATS MIPE library collection: JIM3_ECACC cell viability assay (AID 1918963; note: nearly all actives have a fitted effect of over 35% in size)
# Procedure, shortened: as §1
# [3] = Quantitative High-Throughput drug screen in 47 multiple myeloma cell lines against the NCATS MIPE library collection: JIM1_ECACC cell viability assay (AID 1918964)
# Procedure, shortened: (§2)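 Viability readout: CellTiter-Glo luminescence following 5 min room-temperature incubation with reagent. Prior exposure: 48 h, 37C, humidified 5% CO2, 500 cells per well.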
# [4] = Quantitative High-Throughput drug screen in 47 multiple myeloma cell lines against the NCATS MIPE library collection: INA6_PLB cell viability assay (AID 1918965; note: nearly all actives have a fitted effect of over 55% in size)
# Procedure, shortened: (§3)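 Luminescent ATP measurement with CellTiter-Glo gives viability, scaled between DMSO-only wells (100%) and media-only wells (0%). Cells, 500 per well, faced library compounds for 48 hours at 37C.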
# [5] = Quantitative High-Throughput drug screen in 47 multiple myeloma cell lines against the NCATS MIPE library collection: JJN3_DSMZ cell viability assay (AID 1918966; note: nearly all actives have a fitted effect of over 50% in size)
# Procedure, shortened: as §2
# [6] = Quantitative High-Throughput drug screen in 47 multiple myeloma cell lines against the NCATS MIPE library collection: Karpas25_ECACC cell viability assay (AID 1918968; note: nearly all actives have a fitted effect of over 35% in size)
# Procedure, shortened: as §2
# [7] = Quantitative High-Throughput drug screen in 47 multiple myeloma cell lines against the NCATS MIPE library collection: KMS27_JCRB cell viability assay (AID 1918970); note: nearly all actives have a fitted effect of over 30% in size
# Procedure, shortened: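 Luminescent ATP read-out (CellTiter-Glo, 5 min at room temperature) after 48 h compound exposure of 500 KMS27_JCRB cells per well; DMSO wells define full viability and media-only wells zero.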
# [8] = Quantitative High-Throughput drug screen in 47 multiple myeloma cell lines against the NCATS MIPE library collection: KMS12BM_JCRB cell viability assay (AID 1918971); note: nearly all actives have a fitted effect of over 35% in size
# Procedure, shortened: (§4)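 Myeloma cell lines, 500 cells per well, exposed to MIPE 4.0 library compounds for 48 h at 37C, 5% CO2. Viability from ATP by CellTiter-Glo luminescence; normalised to DMSO (100%) and media-only (0%) wells.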
# [9] = Quantitative High-Throughput drug screen in 47 multiple myeloma cell lines against the NCATS MIPE library collection: KMS12PE_JCRB cell viability assay (AID 1918972); note: nearly all actives have a fitted effect of over 30% in size
# Procedure, shortened: as §3
# [10] = Quantitative High-Throughput drug screen in 47 multiple myeloma cell lines against the NCATS MIPE library collection: KMS26_JCRB cell viability assay (AID 1918975); note: nearly all actives have a fitted effect of over 45% in size
# Procedure, shortened: as §4
# [11] = Quantitative High-Throughput drug screen in 47 multiple myeloma cell lines against the NCATS MIPE library collection: MMM1_PLB cell viability assay (AID 1918976); note: nearly all actives have a fitted effect of over 35% in size
# Procedure, shortened: (§5)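 qHTS format: cells plated (500/well), pin-dosed with MIPE 4.0 compounds, kept 48 h at 37 °C. Readout was CellTiter-Glo luminescence, median RLU.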
# [12] = Quantitative High-Throughput drug screen in 47 multiple myeloma cell lines against the NCATS MIPE library collection: NCIH929_DSMZ cell viability assay (AID 1918978); note: nearly all actives have a fitted effect of over 35% in size
# Procedure, shortened: as §5
# [13] = Quantitative High-Throughput drug screen in 47 multiple myeloma cell lines against the NCATS MIPE library collection: MM1S_ATCC cell viability assay (AID 1918980); note: nearly all actives have a fitted effect of over 45% in size
# Procedure, shortened: as §5
# [14] = Quantitative High-Throughput drug screen in 47 multiple myeloma cell lines against the NCATS MIPE library collection: MM1R_ATCC cell viability assay (AID 1918981); note: nearly all actives have a fitted effect of over 35% in size
# Procedure, shortened: as §5
# [15] = Quantitative High-Throughput drug screen in 47 multiple myeloma cell lines against the NCATS MIPE library collection: H1112_PLB cell viability assay (AID 1918967; note: nearly all actives have a fitted effect of over 30% in size)
# Procedure, shortened: as §2
# [16] = Quantitative High-Throughput drug screen in 47 multiple myeloma cell lines against the NCATS MIPE library collection: KMS20_JCRB cell viability assay (AID 1918973); note: nearly all actives have a fitted effect of over 45% in size
# Procedure, shortened: as §2
# [17] = Quantitative High-Throughput drug screen in 47 multiple myeloma cell lines against the NCATS MIPE library collection: KMS21BM_JCRB cell viability assay (AID 1918974); details: ATP luminescence, 48 h; viability: at 45.8 µM (top of the series) unless noted
# Procedure, shortened: as §2
# [18] = Quantitative High-Throughput drug screen in 47 multiple myeloma cell lines against the NCATS MIPE library collection: MOLP8_DSMZ cell viability assay (AID 1918977); note: nearly all actives have a fitted effect of over 45% in size
# Procedure, shortened: as §5
# [19] = Quantitative High-Throughput drug screen in 47 multiple myeloma cell lines against the NCATS MIPE library collection: OCIMY1_PLB cell viability assay (AID 1918979); note: nearly all actives have a fitted effect of over 35% in size
# Procedure, shortened: as §5
# [20] = Quantitative High-Throughput drug screen in 47 multiple myeloma cell lines against the NCATS MIPE library collection: LP1_DSMZ cell viability assay (AID 1918982); note: nearly all actives have a fitted effect of over 35% in size
# Procedure, shortened: as §5
# Potency is the fitted concentration of half-maximal effect.
SMILES,Potency [1],Potency [2],Potency [3],Potency [4],Potency [5],Potency [6],Potency [7],Potency [8],Potency [9],Potency [10],Potency [11],Potency [12],Potency [13],Potency [14],Potency [15],Potency [16],Potency [17],Potency [18],Potency [19],Potency [20]
COc1cc(C)c(Sc2cnc(NC(=O)c3ccc(CNC(C)C(C)C)cc3)s2)cc1C(=O)N1CCN(C(C)=O)CC1 (configuration not stated),18.7 µM (active),4.18 µM (active),inactive,18.7 µM (active),16.6 µM (active),4.69 µM (active),inactive,14.8 µM (active),inactive,14.8 µM (active),4.69 µM (active),2.96 µM (active),16.6 µM (active),14.8 µM (active),,,,,,
CC(C)c1ccc(Cn2ccc3c4c(N)nc(NC5CC5)nc4ccc32)cc1,14.8 µM (active),0.148 µM (active),1.87 µM (active),,8.33 µM (active),5.9 µM (active),0.372 µM (active),7.43 µM (active),0.833 µM (active),10.5 µM (active),16.6 µM (active),,10.5 µM (active),9.35 µM (active),9.35 µM (active),3.72 µM (active),1.32 µM (active),13.2 µM (active),14.8 µM (active),4.69 µM (active)
O=C(C=Cc1cccc(S(=O)(=O)Nc2ccccc2)c1)NO,3.82 µM (active),5.4 µM (active),1.71 µM (active),0.762 µM (active),,1.08 µM (active),2.7 µM (active),1.91 µM (active),1.36 µM (active),8.55 µM (active),10.8 µM (active),,1.91 µM (active),1.21 µM (active),5.4 µM (active),1.91 µM (active),0.54 µM (active),2.41 µM (active),6.79 µM (active),2.7 µM (active)
Cc1cnc(Nc2ccc(F)cc2Cl)nc1-c1c[nH]c(C(=O)N[C@H](CO)c2cccc(Cl)c2)c1,0.526 µM (active),16.6 µM (active),7.43 µM (active),9.35 µM (active),,14.8 µM (active),6.62 µM (active),23.5 µM (active),10.5 µM (active),20.9 µM (active),16.6 µM (active),16.6 µM (active),16.6 µM (active),16.6 µM (active),,3.32 µM (active),,23.5 µM (active),26.4 µM (active),18.7 µM (active)
COc1cccc2nc(-c3cccs3)nc(NN3C(=O)C=C(C)C3=O)c12,0.0526 µM (active),0.148 µM (active),0.105 µM (active),,1.18 µM (active),0.0264 µM (active),0.235 µM (active),0.105 µM (active),0.118 µM (active),2.96 µM (active),5.9 µM (active),0.235 µM (active),0.418 µM (active),0.187 µM (active),1.18 µM (active),0.059 µM (active),0.235 µM (active),,0.187 µM (active),0.187 µM (active)
Nc1ccccc1NC(=O)c1ccc(CNc2nccc(-c3cccnc3)n2)cc1,2.64 µM (active),2.64 µM (active),1.32 µM (active),0.296 µM (active),,0.833 µM (active),2.64 µM (active),,0.469 µM (active),1.32 µM (active),,1.18 µM (active),0.935 µM (active),0.743 µM (active),2.64 µM (active),0.743 µM (active),0.662 µM (active),1.18 µM (active),3.32 µM (active),2.09 µM (active)
COc1cc2c(cc1-c1c(C)noc1C)ncc1[nH]c(=O)n([C@H](C)c3ccccn3)c12,2.96 µM (active),18.7 µM (active),5.9 µM (active),,6.62 µM (active),4.69 µM (active),3.72 µM (active),0.833 µM (active),0.833 µM (active),0.0264 µM (active),,3.32 µM (active),2.64 µM (active),3.32 µM (active),20.9 µM (active),8.33 µM (active),0.743 µM (active),0.296 µM (active),,0.372 µM (active)
COc1ccc(OC)c(-c2nnc3ccc(-c4ccc(OC)c(O[C@@H]5CCOC5)c4)nn23)c1,7.43 µM (active),8.33 µM (active),8.33 µM (active),,16.6 µM (active),6.62 µM (active),8.33 µM (active),10.5 µM (active),7.43 µM (active),20.9 µM (active),11.8 µM (active),9.35 µM (active),,8.33 µM (active),13.2 µM (active),5.26 µM (active),7.43 µM (active),9.35 µM (active),20.9 µM (active),14.8 µM (active)
